# Experimental data as given in paper PMC10812921, “Transcriptional Coactivator BOB1 (OBF1, OCA-B) Modulates the Specificity of DNA Recognition by the POU-Domain Factors OCT1 and OCT2 in a Monomeric Configuration”.
# Target: POU1 (OCT1 POU domain);BOB1 (OBF1, OCA-B) (human;human, UniProt P14859;Q16633 260-458;1-256, |)
# Test: EMSA-SELEX-seq; with BOB1 (ternary complex band); 20 mM Tris-HCl pH 7.6, 140 mM NaCl, 10% glycerol, 0.5 mM EDTA, 0.05% Triton X-100, 0.1 mg/mL BSA, 0.1 mg/mL poly(dI-dC), 5 mM DTT, room temperature, 20 min; high values mean tight binding
# Conditions: protein: recombinant;recombinant; copies: 1;1; dsDNA, one strand shown
# How it was run: (§1)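 After expression in E. coli BL21, tagged POU-domain proteins were purified under denaturing conditions and then renatured. Each binding reaction held 30 ng protein and 300 ng of a PCR-amplified double-stranded random 35-nt library in 20 μL Tris–HCl pH 7.6 binding buffer, with or without 28 ng coactivator protein, for 20 min at RT. Bands holding complexes were cut from native 6% PAGE, eluted and PCR-amplified across four rounds, and the output was Illumina-sequenced. The value given for binding preference is the share, in percent, of sequenced 8-mers fitting a motif pattern.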
row,Sequence,binding signal
1,ACGAAAAC,0.0289 % of ANNNNAAN 8-mers
2,AGAAAAAT,0.0921 % of ANNNNAAN 8-mers
3,AAGGCAAA,0.443 % of ANNNNAAN 8-mers
4,AGGGGAAC,0.0355 % of ANNNNAAN 8-mers
5,AAAAGAAT,0.0937 % of ANNNNAAN 8-mers
6,ACATGAAT,0.0773 % of ANNNNAAN 8-mers
7,ATTCAAAA,0.427 % of ANNNNAAN 8-mers
8,AAAGCAAC,0.0281 % of ANNNNAAN 8-mers
9,AAAATAAC,0.0816 % of ANNNNAAN 8-mers
10,ATTCTAAA,0.0542 % of ANNNNAAN 8-mers
11,AGTAGAAC,0.0242 % of ANNNNAAN 8-mers
12,AATTGAAC,0.0386 % of ANNNNAAN 8-mers
13,ACCCAAAA,0.0246 % of ANNNNAAN 8-mers
14,ACGGTAAA,0.0507 % of ANNNNAAN 8-mers
15,ACAGGAAG,0.0332 % of ANNNNAAN 8-mers
16,AGGCAAAA,0.454 % of ANNNNAAN 8-mers
17,AGATGAAT,0.0765 % of ANNNNAAN 8-mers
18,ACCTCAAA,0.0191 % of ANNNNAAN 8-mers
19,ACCTTAAG,0.0187 % of ANNNNAAN 8-mers
20,ATCGTAAA,0.0531 % of ANNNNAAN 8-mers

row,Sequence,binding signal
1,AATCAAAT,0.419 % of ANNNNAAN 8-mers
2,AGTTGAAG,0.0398 % of ANNNNAAN 8-mers
3,ATGATAAG,0.0714 % of ANNNNAAN 8-mers
4,ACAAGAAT,0.0437 % of ANNNNAAN 8-mers
5,ACCTGAAA,0.0215 % of ANNNNAAN 8-mers
6,AGGTCAAT,0.0437 % of ANNNNAAN 8-mers
7,AGTATAAA,0.0585 % of ANNNNAAN 8-mers
8,ACGGCAAA,0.0445 % of ANNNNAAN 8-mers
9,AACGAAAC,0.0238 % of ANNNNAAN 8-mers
10,AGAATAAG,0.0527 % of ANNNNAAN 8-mers
11,ATAAGAAG,0.0562 % of ANNNNAAN 8-mers
12,ACAGTAAG,0.032 % of ANNNNAAN 8-mers
13,ACTGTAAG,0.0265 % of ANNNNAAN 8-mers
14,AAGCAAAT,0.906 % of ANNNNAAN 8-mers
15,AGTGGAAC,0.0281 % of ANNNNAAN 8-mers
16,AGCCAAAT,0.167 % of ANNNNAAN 8-mers
17,AGTTGAAT,0.0667 % of ANNNNAAN 8-mers
18,ATTTTAAA,0.126 % of ANNNNAAN 8-mers
19,ATCGAAAA,0.0441 % of ANNNNAAN 8-mers
20,ATGGCAAC,0.0297 % of ANNNNAAN 8-mers

# Target: T1, POU2 (OCT2 POU domain);BOB1 (OBF1, OCA-B) (human;human, UniProt P09086;Q16633 175-386;1-256, |)
# T1 sequence 1: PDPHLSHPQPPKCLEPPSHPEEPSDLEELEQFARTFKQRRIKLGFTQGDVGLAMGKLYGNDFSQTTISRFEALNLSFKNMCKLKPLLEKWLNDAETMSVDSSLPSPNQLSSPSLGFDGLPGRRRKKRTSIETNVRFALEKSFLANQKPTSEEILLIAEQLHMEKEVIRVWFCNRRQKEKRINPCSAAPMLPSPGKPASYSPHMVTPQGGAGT
# T1 sequence 2: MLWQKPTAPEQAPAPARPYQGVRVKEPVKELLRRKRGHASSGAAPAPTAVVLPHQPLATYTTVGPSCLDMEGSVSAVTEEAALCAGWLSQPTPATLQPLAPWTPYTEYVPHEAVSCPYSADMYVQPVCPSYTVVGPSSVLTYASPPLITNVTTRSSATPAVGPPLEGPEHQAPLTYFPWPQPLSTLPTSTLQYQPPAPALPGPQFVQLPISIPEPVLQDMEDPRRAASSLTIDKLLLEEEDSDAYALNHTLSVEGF
# Test: as above
# Conditions: protein: recombinant;recombinant; copies: 1;1; dsDNA, one strand shown
# How it was run: as §1
row,Sequence,binding signal
1,ACGAAAAC,0.0264 % of ANNNNAAN 8-mers
2,AGAAAAAT,0.09 % of ANNNNAAN 8-mers
3,AAGGCAAA,0.278 % of ANNNNAAN 8-mers
4,AGGGGAAC,0.0487 % of ANNNNAAN 8-mers
5,AAAAGAAT,0.0817 % of ANNNNAAN 8-mers
6,ACATGAAT,0.0925 % of ANNNNAAN 8-mers
7,ATTCAAAA,0.278 % of ANNNNAAN 8-mers
8,AAAGCAAC,0.0272 % of ANNNNAAN 8-mers
9,AAAATAAC,0.0735 % of ANNNNAAN 8-mers
10,ATTCTAAA,0.0726 % of ANNNNAAN 8-mers
11,AGTAGAAC,0.0239 % of ANNNNAAN 8-mers
12,AATTGAAC,0.052 % of ANNNNAAN 8-mers
13,ACCCAAAA,0.0206 % of ANNNNAAN 8-mers
14,ACGGTAAA,0.0504 % of ANNNNAAN 8-mers
15,ACAGGAAG,0.0396 % of ANNNNAAN 8-mers
16,AGGCAAAA,0.204 % of ANNNNAAN 8-mers
17,AGATGAAT,0.09 % of ANNNNAAN 8-mers
18,ACCTCAAA,0.0256 % of ANNNNAAN 8-mers
19,ACCTTAAG,0.0281 % of ANNNNAAN 8-mers
20,ATCGTAAA,0.0471 % of ANNNNAAN 8-mers

row,Sequence,binding signal
1,AATCAAAT,0.301 % of ANNNNAAN 8-mers
2,AGTTGAAG,0.0338 % of ANNNNAAN 8-mers
3,ATGATAAG,0.0768 % of ANNNNAAN 8-mers
4,ACAAGAAT,0.0512 % of ANNNNAAN 8-mers
5,ACCTGAAA,0.019 % of ANNNNAAN 8-mers
6,AGGTCAAT,0.0636 % of ANNNNAAN 8-mers
7,AGTATAAA,0.0479 % of ANNNNAAN 8-mers
8,ACGGCAAA,0.0371 % of ANNNNAAN 8-mers
9,AACGAAAC,0.0157 % of ANNNNAAN 8-mers
10,AGAATAAG,0.0702 % of ANNNNAAN 8-mers
11,ATAAGAAG,0.0636 % of ANNNNAAN 8-mers
12,ACAGTAAG,0.0272 % of ANNNNAAN 8-mers
13,ACTGTAAG,0.0264 % of ANNNNAAN 8-mers
14,AAGCAAAT,0.826 % of ANNNNAAN 8-mers
15,AGTGGAAC,0.0314 % of ANNNNAAN 8-mers
16,AGCCAAAT,0.0892 % of ANNNNAAN 8-mers
17,AGTTGAAT,0.0834 % of ANNNNAAN 8-mers
18,ATTTTAAA,0.103 % of ANNNNAAN 8-mers
19,ATCGAAAA,0.0454 % of ANNNNAAN 8-mers
20,ATGGCAAC,0.0264 % of ANNNNAAN 8-mers
